Our source for the Potency, outcome and PLD induction values is PubChem BioAssay (Tox21).

SMILES strings stand for the structures. Where “and” joins values, the source holds several entries; their conditions need not be identical. Identical values can stand only once. Values without a mark were called inactive. Inconclusive results are not listed. Calls of active or inactive are those of the source. Unless noted, calls come from the whole dose curve; as a rule, active = well fitted curve in the direction sought with a large enough effect in the repeat runs; inconclusive = weak or mixed curves; inactive = no such curve, though single readings can be large; an effect the other way counts as inactive or inconclusive.

A short description of assay [1]: qHTS RealTime-Glo MT Cell Viability Assay in HEK293 cells - 24 hour (AID 1224886). Note: nearly all actives have a fitted effect of over 50% in size. Note: potency is the fitted concentration of half-maximal effect. Summed up: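 Quantitative high-throughput screen of the Tox21 10K library in HEK293: cells and RealTime-Glo reagents plated together, compound added at 5 h, luminescence monitored through 40 h at 37 C.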
(qHTS replaces the single test concentration by a dilution series.)

Assay [2] is described as follows: qHTS RealTime-Glo MT Cell Viability Assay in HEK293 cells - 8 hour (AID 1224887). Note: nearly all actives have a fitted effect of over 50% in size. Note: potency is the fitted concentration of half-maximal effect. Summed up:
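600 HEK293 cells per well, dispensed already mixed with RealTime-Glo MT reagents. Compound dosing came 5 h later. The same wells were read for luminescence at 0, 8, 16, 24, 32 and 40 h of exposure at 37 C.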

A short description of assay [3]: qHTS RealTime-Glo MT Cell Viability Assay in HepG2 cells - 0 hour (AID 1224889). Note: % is set by controls: 0 for no effect and ±100 for the full control effect; nearly all actives have a fitted effect of over 50% in size. Summed up:
(§1)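 Compound treatment began 5 h after plating HepG2 cells (600/well) with NanoLuc luciferase and prosubstrate. Plates stayed at 37 C for 40 h; luminescence was captured at six time points, 0 h through 40 h.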

The nature of assay [4]: A CellTox Green Cytotoxicity Assay to monitor cytotoxicity in HepG2 cells - 8 hour (AID 1224890). Note: nearly all actives have a fitted effect of over 45% in size. Note: potency is the fitted concentration of half-maximal effect. Summed up:
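First, HepG2 cells (600/well) mixed with reagent were plated; second, after 5 h at 37 C they received compounds via pintool; third, fluorescence was measured at 0 h through 40 h at 8 h intervals.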

A short description of assay [5]: qHTS assay to identify small molecule antagonists of the estrogen receptor alpha (ER-alpha) signaling pathway using the BG1 cell line in the presence of 0.1 nM 17-beta-estradiol - cell viability counter screen (AID 1259241). Note: % is set by controls: 0 for no effect and ±100 for the full control effect; nearly all actives have a fitted effect of over 40% in size. Summed up:
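CellTiter-Fluor read (30 min, 37C) on ER-alpha/ERE-luc VM7Luc4E2 cells; 22 hr compound treatment; agonist 0.1 nM E2 final; same-well multiplex.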

Assay [6] is described as follows: qHTS assay to identify small molecule antagonists of the androgen receptor (AR) signaling pathway using the MDA cell line in the presence of 0.5 nM R1881 - cell viability counter screen (AID 1259242). Note: nearly all actives have a fitted effect of over 45% in size. Note: potency is the fitted concentration of half-maximal effect. In short, it runs like this: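 qHTS format. MDA-kb2 (MMTV-luc, AR/GR responsive) + cpd + 0.5 nM R1881 final, 16 hr 37C/0% CO2 → CellTiter-Fluor 30 min → fluorescence intensity.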

Assay [7] can be described thus: qHTS assay to identify small molecule HDAC inhibitors (AID 1259364). Note: potency is the fitted concentration of half-maximal effect.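 Note: wild-type HCT-116 cells with endogenous class I/II HDAC activity; nearly all actives have a fitted effect of over 45% in size.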 Summed up:
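Quantitative high-throughput format: overnight-seeded HCT-116 cells got compounds for 2 hr at 37C; HDAC-Glo I/II reagent added, 30 min RT, luminescence measured.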

Assay [8] in a line: qHTS assay to identify small molecule HDAC inhibitors - cell viability counter screen (AID 1259365). Note: series mostly up to about 92 µM; % is set by controls: 0 for no effect and ±100 for the full control effect; nearly all actives have a fitted effect of over 50% in size. In short, it runs like this: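 To flag cytotoxic hits, 1,500 wild-type HCT-116 cells per well, plated the day before, receive test compounds for 2hr at 37 C before CellTiter-Glo reagent and a luminescence read.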
The nature of assay [9]: qHTS assay to identify small molecule agonists of the sonic hedgehog signaling (Shh) pathway - cell viability counter screen (AID 1259366). Summed up:
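Fluorescence from CellTiter-Fluor reports live cells in this counter screen. NIH/3T3-derived Gli1-Luc reporter cells receive test compounds for 24hr at 37C; reagent goes in at 23hr.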

A short description of assay [10]: qHTS assay to identify small molecule agonists of the sonic hedgehog signaling (Shh) pathway (AID 1259368; calls by dose curve;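 note: NIH/3T3-derived 3T3Gli1-Luc cells carrying a stable Gli1-driven firefly luciferase reporter; series mostly up to about 92 µM; % is set by controls: 0 for no effect and ±100 for the full control effect; nearly all actives have a fitted effect of over 15% in size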). In short, it runs like this: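 Quantitative high-throughput format using a Gli1-driven firefly luciferase reporter line derived from NIH/3T3 cells. After a 24 hr compound treatment at 37 C and 5% CO2, luminescence reported Gli1 response element activity.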

A short description of assay [11]: qHTS assay to identify small molecule antagonists of the sonic hedgehog signaling (Shh) pathway (AID 1259369; calls by dose curve; note: potency is the fitted concentration of half-maximal effect; nearly all actives have a fitted effect of over 45% in size). In short, it runs like this: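 Stable Gli1-Luc reporter NIH/3T3 clone; quantitative HTS in stimulated mode with conditioned medium. Luminescence measured after 24hr compound treatment at 37 C.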
Assay [12] deals with Estrogen receptor beta (Homo sapiens) (UniProt Q92731). Briefly: qHTS assay to identify small molecule agonists of the estrogen receptor beta (ER-beta) signaling pathway (AID 1259377; active = well fitted activation curve with a large enough effect in the signal ratio in the repeat runs, not every such curve was filed as active; the % refers to the signal ratio; note: % is set by controls: 0 for no effect and ±100 for the full control effect). Summed up: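 Screening used GripTite ER-beta-UAS-bla cells held in 2% charcoal-stripped FBS medium. After overnight (16 hr) compound incubation at 37C, beta-lactamase activity was detected with a FRET substrate by fluorescence.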

Assay [13] has as its target Estrogen receptor (Homo sapiens) (UniProt P03372). Briefly: qHTS assay to identify small molecule antagonists of the estrogen receptor alpha (ER-alpha) signaling pathway using the BG1 cell line in the presence of 0.1 nM 17-beta-estradiol (AID 1259244). Note: nearly all actives have a fitted effect of over 50% in size. Note: potency is the fitted concentration of half-maximal effect. In short, it runs like this:
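Reporter is a stably transfected luciferase under four estrogen responsive elements in VM7Luc4E2 cells expressing native full-length ER-alpha; inhibition of 0.1 nM (final) 17beta-estradiol-driven signal over 22 h is read by luminescence.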

Assay [14] can be described thus: qHTS assay to identify small molecule antagonists of the sonic hedgehog signaling (Shh) pathway - cell viability counter screen (AID 1259367). Note: nearly all actives have a fitted effect of over 55% in size. Note: potency is the fitted concentration of half-maximal effect. In short, it runs like this:
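Fluorescence read-out (CellTiter-Fluor, 1 hr at 37C) taken after 23 hr compound treatment of 3T3 Gli1-Luc cells stimulated with conditioned medium. Cells were seeded at 2,000 per well and pre-incubated 4 hr.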

Assay [15] is described as follows: qHTS RealTime-Glo MT Cell Viability Assay in HepG2 cells - 16 hour (AID 1224885). Note: nearly all actives have a fitted effect of over 50% in size. Note: potency is the fitted concentration of half-maximal effect. In short, it runs like this:
as §1

The nature of assay [16]: A CellTox Green Cytotoxicity Assay to monitor cytotoxicity in HEK293 cells - 16 hour (AID 1224888). Note: nearly all actives have a fitted effect of over 35% in size. Note: potency is the fitted concentration of half-maximal effect. Summed up: (§2)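 Dead-cell fluorescence measured kinetically: asymmetric cyanine dye, HEK293, 600 cells/well, 5 h settle, 23 nL cpd/DMSO, 37 C, reads 0–40 h every 8 h.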
Assay [17] is described as follows: qHTS assay to identify small molecule phospholipidosis (PLD) inducers (AID 1259344; active = well fitted curve in the direction sought with a large enough effect; an effect the other way counts as inactive or inconclusive; note: % is set by controls: 0 for no effect and ±100 for the full control effect). In short, it runs like this: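 Read-out is LipidTOX Red fluorescence (ex 595/em 615) imaged in HepG2 cells after 24 h compound exposure at 37 C, with Hoechst nuclear counterstain (ex 352/em 461) allowing per-cell normalisation.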
Assay [18] is described as follows: A CellTox Green Cytotoxicity Assay to monitor cytotoxicity in HEK293 cells - 8 hour (AID 1224884). Note: % is set by controls: 0 for no effect and ±100 for the full control effect; nearly all actives have a fitted effect of over 35% in size. Summed up:
as §2

Assay [19] deals with Androgen receptor (Homo sapiens) (UniProt P10275). Description: qHTS assay to identify small molecule antagonists of the androgen receptor (AR) signaling pathway using the MDA cell line in the presence of 0.5 nM R1881 (AID 1259243). In short, it runs like this:
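Antagonist mode quantitative HTS in MDA-kb2 MMTV-luciferase cells, agonist R1881 at 0.5 nM final, 16 hr exposure at 37C and 0% CO2, luminescent detection.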

Assay [20] addresses Estrogen receptor beta (Homo sapiens) (UniProt Q92731). Briefly: qHTS assay to identify small molecule antagonists of the estrogen receptor beta (ER-beta) signaling pathway (AID 1259378; active = well fitted inhibition curve with a large enough effect in the signal ratio in the repeat runs, not every such curve was filed as active; the % refers to the signal ratio; note: potency is the fitted concentration of half-maximal effect). In short, it runs like this: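 ER-beta-UAS-bla HEK293T cells in 2% charcoal-stripped FBS medium treated with compound plus 1nM final 17-beta-estradiol for 16 hr at 37C. Beta-lactamase reporter read by FRET substrate fluorescence after 2 hours at room temperature.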

Sequence of Estrogen receptor beta (Homo sapiens) (Q92731 whole entry, looked up): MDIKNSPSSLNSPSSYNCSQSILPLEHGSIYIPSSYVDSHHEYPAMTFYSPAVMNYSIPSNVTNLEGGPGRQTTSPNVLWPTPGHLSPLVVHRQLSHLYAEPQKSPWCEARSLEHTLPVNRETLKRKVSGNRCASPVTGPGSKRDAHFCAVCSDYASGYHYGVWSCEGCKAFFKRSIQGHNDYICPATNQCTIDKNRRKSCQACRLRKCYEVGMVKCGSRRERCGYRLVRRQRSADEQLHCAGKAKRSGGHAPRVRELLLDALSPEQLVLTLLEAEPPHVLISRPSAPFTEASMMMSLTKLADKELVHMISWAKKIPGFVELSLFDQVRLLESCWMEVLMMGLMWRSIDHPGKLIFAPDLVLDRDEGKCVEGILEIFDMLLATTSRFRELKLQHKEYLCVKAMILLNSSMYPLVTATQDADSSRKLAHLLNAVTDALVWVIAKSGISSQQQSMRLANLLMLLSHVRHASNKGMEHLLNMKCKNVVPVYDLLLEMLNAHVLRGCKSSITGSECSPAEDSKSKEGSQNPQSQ
Sequence of Estrogen receptor (Homo sapiens) (P03372 whole entry, looked up): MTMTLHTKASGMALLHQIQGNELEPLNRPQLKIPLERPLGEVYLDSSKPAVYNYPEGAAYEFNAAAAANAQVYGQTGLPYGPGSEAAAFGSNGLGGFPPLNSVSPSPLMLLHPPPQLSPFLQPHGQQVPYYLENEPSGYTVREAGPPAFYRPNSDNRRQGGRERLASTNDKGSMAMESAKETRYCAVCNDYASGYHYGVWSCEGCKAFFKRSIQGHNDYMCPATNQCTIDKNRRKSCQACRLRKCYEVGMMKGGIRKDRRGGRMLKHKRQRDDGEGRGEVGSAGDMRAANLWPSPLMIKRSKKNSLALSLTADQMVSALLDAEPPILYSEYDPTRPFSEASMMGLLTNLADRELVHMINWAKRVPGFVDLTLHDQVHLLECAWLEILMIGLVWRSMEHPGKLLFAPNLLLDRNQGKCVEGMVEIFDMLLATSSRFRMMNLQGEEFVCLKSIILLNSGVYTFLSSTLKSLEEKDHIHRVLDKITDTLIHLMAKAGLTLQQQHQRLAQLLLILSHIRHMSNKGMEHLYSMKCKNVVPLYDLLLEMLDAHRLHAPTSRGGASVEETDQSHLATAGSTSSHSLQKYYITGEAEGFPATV
Sequence of Androgen receptor (Homo sapiens) (P10275 whole entry, looked up): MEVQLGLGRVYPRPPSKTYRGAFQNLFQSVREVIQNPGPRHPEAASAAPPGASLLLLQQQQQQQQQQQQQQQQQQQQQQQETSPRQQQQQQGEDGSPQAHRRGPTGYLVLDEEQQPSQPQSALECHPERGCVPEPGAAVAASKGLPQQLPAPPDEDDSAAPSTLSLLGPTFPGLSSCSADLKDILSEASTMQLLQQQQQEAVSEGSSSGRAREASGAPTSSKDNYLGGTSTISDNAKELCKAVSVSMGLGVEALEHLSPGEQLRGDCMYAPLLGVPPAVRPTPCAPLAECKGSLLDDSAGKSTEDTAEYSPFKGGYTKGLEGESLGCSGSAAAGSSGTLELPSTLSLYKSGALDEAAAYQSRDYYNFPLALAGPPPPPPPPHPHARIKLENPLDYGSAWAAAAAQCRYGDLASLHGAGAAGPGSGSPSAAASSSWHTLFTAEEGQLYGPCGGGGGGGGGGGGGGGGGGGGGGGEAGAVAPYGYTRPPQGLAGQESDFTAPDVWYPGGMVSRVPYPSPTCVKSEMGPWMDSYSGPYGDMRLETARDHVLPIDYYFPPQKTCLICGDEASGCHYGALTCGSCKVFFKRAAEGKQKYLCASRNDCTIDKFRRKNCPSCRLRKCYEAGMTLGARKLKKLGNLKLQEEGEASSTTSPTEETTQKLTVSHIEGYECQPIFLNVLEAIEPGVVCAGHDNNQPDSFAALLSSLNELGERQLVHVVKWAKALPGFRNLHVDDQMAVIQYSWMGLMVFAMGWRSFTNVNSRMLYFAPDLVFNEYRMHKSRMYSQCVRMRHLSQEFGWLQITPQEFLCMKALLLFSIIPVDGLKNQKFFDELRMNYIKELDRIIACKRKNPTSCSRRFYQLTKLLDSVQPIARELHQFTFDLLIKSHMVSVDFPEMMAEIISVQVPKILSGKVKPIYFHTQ

`CC(O)(c1ccc(Cl)cc1)c1ccc(Cl)cc1`: the Potency in assay [1] is 24.5 µM (active); in assay [2] it was 34.7 µM (active); in [4], 54.9 µM (active); in assay [11], 43.3 µM (active). Besides, the Potency entry in assay [3], in assay [5], in assay [6], in assay [7], in assay [8] and in assay [9] was “inactive” in each case. The Potency result in assay [10] is “inactive”. The outcome in assay [12] was inactive.
For `Clc1nc(C(Cl)(Cl)Cl)c(Cl)c(Cl)c1Cl`, the Potency result in assay [1], in [3], in assay [4], in assay [5], in [13] and in assay [7] was “inactive” throughout. Besides, the Potency entry in assay [9], in assay [14] and in [10] was “inactive” throughout. Further, in assay [6], the Potency was 30.6 µM (active).
With `O=C(Nc1ccccc1)c1cc(Cl)ccc1O`, the Potency result in [15], in assay [16], in assay [3], in assay [4], in assay [8] and in [10] was “inactive” in each case. The Potency in assay [6] is 17.2 µM (active); in assay [13] it was 12.2 µM (active); in assay [7], 0.686 µM (active); in assay [14], 54.5 µM (active); in assay [11], 15.4 µM (active). Further, in [12], the call was inactive.
Turning to `COc1cccc(-c2ccc(/C=C\CN3CCCCCC3)cc2Cl)c1`, the Potency in assay [15] was 43.4 µM (active); in [1], 43.4 µM (active); in [2] it was 48.7 µM (active); in assay [11], 10.8 µM (active). For the same compound, the Potency result in [3], in assay [5], in assay [7], in assay [8] and in assay [10] was “inactive” in each case. Further, the compound was classed as inactive in assay [12].
In the case of `Nc1c(CC(=O)O)cccc1C(=O)c1ccccc1`, the PLD induction in assay [17] was -2.85% [at 7.66 µM] and -2.33% [at 7.66 µM].
Take `CNC(=O)OCc1cccc(COC(=O)NC)n1`: the Potency result in assay [17] is “inactive”.
Turning to `c1ccc2c(c1)-c1ccc3ccc4cccc5cc-2c1c3c45`, the Potency entry in [15], in assay [1], in assay [2], in assay [16], in [3] and in assay [4] was “inactive” in each case. In addition, the Potency entry in assay [5], in [7] and in assay [10] was “inactive” throughout.
With `[Cl][Dy]([Cl])[Cl]`, the Potency entry in assay [1], in assay [2], in assay [16], in [3], in [4] and in [5] was “inactive” each time. The Potency entry in [6], in assay [13], in [7], in assay [8], in assay [14] and in assay [10] was “inactive” throughout. Further, the Potency in [11] was 8.63 µM (active).
Turning to `CCC(C)(C)c1ccc(CC(C)CN2C[C@@H](C)O[C@@H](C)C2)cc1` (stereo partly specified), the Potency result in assay [15], in assay [2], in assay [3], in assay [5], in [6] and in assay [13] was “inactive” in each case. Further, the Potency result in assay [17], in assay [7], in assay [8], in assay [14] and in [10] was “inactive” in each case. Also, the Potency in [16] was 23.9 µM (active).
Turning to `N#Cc1nc(Cl)c(Cl)c(Cl)c1Cl`, the Potency entry in [18], in [3], in assay [4], in assay [7] and in assay [10] was “inactive” in each case. For the same compound, the Potency in assay [6] is 54.5 µM (active); in assay [19] it was 4.86 µM (active); in assay [14], 10.9 µM (active).
For `COc1cc2c(c(OC)c1OC)-c1c(cc3c(c1OC)OCO3)C[C@@H](C)[C@](C)(O)C2`, the Potency entry in [17] was “inactive”.
In the case of `C=C1C(CCl)(CCl)C2(Cl)C(Cl)C(Cl)C1(Cl)C2(Cl)Cl` (stereo unspecified), the values for the Potency in assay [2], in [19] and in [20] were 43.1 µM (active), 48 µM (active) and 27 µM (active), respectively. The Potency entry in assay [3], in assay [4], in assay [5], in assay [6], in assay [17] and in assay [7] was “inactive” each time. In addition, the Potency result in [8], in [14] and in [10] was “inactive” throughout.
